# High-throughput results as filed in PubChem.
# Compounds with a hit are over-represented: about 7.5% of the library has one in this group of screens.
# B2AR arrestin = beta2AR (human) beta-arrestin recruitment activity. 0.02% of 330,000 active. beta-arrestin recruitment to beta2AR, cell-based reporter. P07550. Potency, µM (highest dose often 46.1 µM), inactives show top-dose activation, hits mostly activators;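 also: potency is read from the fitted curve at half-maximal effect; 0% = DMSO controls and full agonism = EC100 isoproterenol or metaproterenol; nearly all actives have a fitted effect of over 65% in size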
# Gal4-VP16 FLuc = counter-screen for ROR gamma inhibitors: Gal4-VP16 reporter. 3.5% of 310,000 active. Potency, µM (top dose mostly 53.6 µM), for the others: top-dose activity, negative = inhibition, usual class: inhibitors. AID 2546. Drosophila S2 Gal4-VP16 UAS-luciferase, luminescence, 20 h;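 also: Gal4-VP16 expression switched on by copper sulfate through the metallothionein promoter; potency is read from the fitted curve at half-maximal effect; nearly all actives have a fitted effect of over 50% in size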
# ELG1 repair inh = inhibitors of ELG1-dependent DNA repair in HEK293T cells; HEK293T ELG1-luciferase reporter, luminescence, 16 h; DNA damage induced by 5-fluorouridine; Potency, µM (highest dose often 46.1 µM), for inactives: top-dose activity change, negative = inhibition, most hits filed as inhibitors; 2.3% of 330,000 active; AID 504467; also: potency is read from the fitted curve at half-maximal effect; nearly all actives have a fitted effect of over 55% in size
#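 Step one: seed 2,000 cells per well. Step two: pin-transfer compound or DMSO alongside 5-fluorouridine. Step three: incubate 16 hr, 37 °C, 5% CO2. Step four: add ONE-Glo, wait 30 min, read luminescence.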
# RORgamma inh = inhibitors of mouse ROR gamma transcriptional activity; AID 2551; Drosophila S2 Gal4-RORgamma UAS-luciferase reporter, 20 h; 5.4% of 310,000 active; Potency, µM (series often up to 53.6 µM), without a hit: at the highest dose activity change, negative = inhibition, usual class: inhibitors; P51450; also: potency is read from the fitted curve at half-maximal effect; nearly all actives have a fitted effect of over 60% in size
#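 Stable Schneider cell line, Gal4 DNA-binding domain fused to ROR gamma, UAS-luciferase. Cmpd 1 hr RT → CuSO4 700 uM final → 20 hr RT → luciferase reagent 10 min → luminescence.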
# TSHR antag = blocks TSH signaling through the human TSH receptor | TSHR-expressing cells, TSH-stimulated cAMP HTRF, 2 h; stronger effect = lower value | activity change, negative = inhibition, % at 11.5 µM | 0.2% of 330,000 active;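 active = activity change below a set negative limit, meaning inhibition stronger than a set level, cut at about -70% in these data; inconclusive = activity change between two set negative limits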
# Target sequence (P16473 whole entry, looked up): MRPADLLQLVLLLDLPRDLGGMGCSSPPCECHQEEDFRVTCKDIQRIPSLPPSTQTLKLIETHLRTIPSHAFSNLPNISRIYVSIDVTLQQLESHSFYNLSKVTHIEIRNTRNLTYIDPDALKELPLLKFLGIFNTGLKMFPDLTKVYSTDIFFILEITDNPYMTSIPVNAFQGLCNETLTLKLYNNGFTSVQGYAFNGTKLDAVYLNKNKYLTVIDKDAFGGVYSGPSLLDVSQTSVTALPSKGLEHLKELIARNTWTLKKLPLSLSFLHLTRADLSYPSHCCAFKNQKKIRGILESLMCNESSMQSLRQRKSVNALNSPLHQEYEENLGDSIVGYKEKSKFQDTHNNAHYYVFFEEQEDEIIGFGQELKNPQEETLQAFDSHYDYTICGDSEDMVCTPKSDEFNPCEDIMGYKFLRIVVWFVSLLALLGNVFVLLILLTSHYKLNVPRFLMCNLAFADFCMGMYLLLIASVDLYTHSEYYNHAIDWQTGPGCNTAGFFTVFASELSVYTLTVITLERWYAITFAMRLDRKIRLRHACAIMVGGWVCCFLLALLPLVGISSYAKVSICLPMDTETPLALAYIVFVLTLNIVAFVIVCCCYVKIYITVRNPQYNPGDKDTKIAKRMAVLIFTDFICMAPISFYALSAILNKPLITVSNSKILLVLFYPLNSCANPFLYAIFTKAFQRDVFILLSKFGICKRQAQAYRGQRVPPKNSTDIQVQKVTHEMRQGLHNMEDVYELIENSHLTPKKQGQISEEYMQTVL
#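 Freshly harvested TSHR cells receive pin-tooled compound, then EC80 TSH at 4nM final. After 2 hours at 37 deg C, antibody in lysis buffer and cAMP-d2 are added; 30 minutes at ambient temperature precede the HTRF read.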
# * marks the source's active call; other numbers are inactive results; ? = inconclusive; nt = no result given; [ ] = dose if it differs, or a comment. Unless noted, calls follow the shape of the dose curve; as a rule, active = well fitted curve in the direction sought with a large enough effect; inconclusive = small, poorly fitted or top-dose-only effect, or another doubt; inactive = no such curve, though single readings can be large; an effect the other way counts as inactive or inconclusive. Unless noted, % is scaled to controls: 0 for no effect and ±100 for the full control effect.
SMILES,B2AR arrestin,Gal4-VP16 FLuc,ELG1 repair inh,RORgamma inh,TSHR antag
Cc1c(C(=O)c2ccc(Cl)c(Cl)c2)cnc2cc3c(cc12)OCO3,-0.6%,?,?,?,-15.8
CN(Cc1ccccc1)C(=O)c1[nH]cnc1C(=O)NCC(=O)OCc1ccccc1,0.3%,-29.9%,1.3%,11.2µM*,0.6
CCN1C(C)=C(C(=O)OC)C(c2ccccc2)N2C(=O)[C@@]3(C(=O)OC)O[C@@]12C1C(=O)CCCC13 (stereo partly specified),nt,-1.0%[10 µM],nt,0.6%[10 µM],nt
CCOc1ccc(-c2c(C(=O)N/N=C/c3ccc(C)cc3)nnn2-c2nonc2N)cc1,-0.4%,-9.7%,-5.9%,-32.8%,0.7
O=C(Nc1ccc(F)cc1)c1ccc2c(=O)n3c(nc2c1)CCCCC3,-1.7%,?,?,33.4%,-1.3
COc1cc(/C=N\NC(=O)C(C)(C)O)ccc1OC/C=C/c1ccccc1,0.6%,?,-3.1%,35.5µM*,-5.3
CC(C)CC(NC(=O)NC(CCC(=O)O)C(=O)O)C(=O)O (stereo unspecified),nt,3.4%,nt,2.0%,nt
CCN1CCN(/C=N/c2nc3c(s2)CCCC3)CC1,-0.7%,7.08µM*,?,8.91µM*,4.2
Cc1ccccc1NCC(=O)N/N=C/c1ccc([N+](=O)[O-])cc1,-0.7%,-23.5%,1.0%,5.1%,5.2
COc1ccccc1CC(=O)N(CCC1=CCCCC1)c1c(N)n(Cc2ccccc2)c(=O)[nH]c1=O,8.4%,nt,11.9%,nt,11.8
Cc1cnc(CNc2nc(-c3ccccc3Cl)nc3ccccc23)cn1,nt,-21.0%,nt,6.8%,nt
CCN(Cc1nc(-c2ccc(Cl)cc2)no1)CC1CCCO1 (stereo unspecified),0.1%,3.9%,2.6%,20.4%,-30.0
COc1ccccc1N1CC(C)(C)C(=O)N(C(=O)c2c(F)cccc2Cl)C1=S,-0.5%,-6.2%,5.5%,34.6%,-4.4
CO[C@@H]1C=CO[C@]2(C)Oc3c(C)c(O)c4c(O)c(c(C=NN5CCN(C)CC5)c(O)c4c3C2=O)NC(=O)C(C)=CC=C[C@H](C)[C@H](O)[C@H](C)[C@H](O)[C@H](C)[C@H](OC(C)=O)[C@H]1C,nt,-3.3%[17 µM],nt,-12.6%[16.9 µM],nt
COc1cc(C(C)=O)ccc1OCC(O)CN1CCN(c2cc(C)cc(C)c2)CC1 (stereo unspecified),0.1%,6.8%,13µM*,16.9%,7.5
CCCCn1nnc(NC(=O)c2ccco2)n1,-0.9%,-0.9%[0.365 µM],?,-21.6%,2.0
Cc1ccc(CN2CCC(CNC(=O)C3CCCN(c4ncnc5c4nc4n5CCCCC4)C3)CC2)cc1 (stereo unspecified),-0.1%,2.0%,-16.9%,0.5%,-11.7
O=C(NCCCCCCNC(=O)ON=C1CCCCC1)ON=C1CCCCC1,nt,12.7%,nt,-1.5%,nt
O=C(N/N=C/c1cn(-c2ccccc2)nc1-c1ccc2c(c1)OCCO2)c1ccncc1,0.8%,5.01µM*,?,2.24µM*,-12.5
Oc1ccc(N=Nc2nc(-c3ccccc3)c(-c3ccccc3)[nH]2)cc1,2.4%,?,?,12.6µM*,-18.3
CC1CCCC(C)N1C(=O)/C=C/c1ccc(S(=O)(=O)N2CCOCC2)cc1 (stereo unspecified),-0.4%,nt,13µM*,nt,-0.3
O=C(/C=C/c1ccc([N+](=O)[O-])cc1)NCc1ccccn1,-1.0%,-1.2%,-2.2%,27.4%,4.9
Cc1ccccc1C(=O)NNC(=S)NC(=O)c1cccnc1,-0.5%,?,2.4%,11.2µM*,2.7
O=C(O)c1cc(N/N=C/C=C/c2ccccc2)ccc1Cl,0.0%,6.0%,?,35.0%,-2.6
COc1cc2cnc(-c3ccccc3)c(-c3ccc(C#N)cc3)c2cc1OC,0.1%,nt,23.1µM*,nt,-46.1
SMILES,B2AR arrestin,Gal4-VP16 FLuc,ELG1 repair inh,RORgamma inh,TSHR antag
O=C(COc1ccccc1)Nc1nnc(-c2ccccc2)o1,0.2%,10µM*,12.6%,10µM*,0.7
Nc1nnnn1/N=C/C(Br)=C/c1ccccc1,-0.5%,?,?,3.16µM*,-7.4
CCOC(=O)c1cc([N+](=O)[O-])c([N+](=O)[O-])cc1NC(C)=O,-0.6%,3.16µM*,?,5.01µM*,1.1
CCOc1ccc(NC(=O)c2c(NC(=O)CN3CCCC3)sc3c2CCC3)cc1,-1.3%,4.47µM*,2.3%,4.47µM*,-11.9
COc1ccc(-c2cnnc(N/N=C/c3ccc(O)c(OC)c3)n2)cc1,-1.2%,-12.4%,20.6µM*,-10.9%,-13.2
O=C(CCN1CCCCC1)c1ccc2c(c1)OCO2,-0.2%,12.6µM*,3.5%,3.16µM*,-6.8
CC/C=C\C/C=C\C/C=C\C/C=C\C/C=C\C/C=C\CCC(N)=O,nt,-2.4%,nt,-0.7%,nt
Cc1cccc(NCc2ccccc2O)n1,-0.5%,-5.2%,?,24.9%,-1.0
COc1cccc(-c2nc(CS(=O)(=O)CC(=O)Nc3ccccc3C)c(C)o2)c1,0.4%,-0.2%,-7.9%,8.7%,-11.5
O=C1N/C(=N\c2ccccn2)SC1Cc1ccc(Cl)cc1 (stereo unspecified),-0.4%,3.16µM*,23.7%,2µM*,-7.2
O=c1oc2ccccc2c(Nc2cccc3cccnc23)c1[N+](=O)[O-],0.1%,-20.2%[10 µM],6.5%,11.2µM*,12.0
Oc1ccc(/C=N/Nc2nc(-c3ccc(Cl)cc3)cc(C(F)(F)F)n2)cc1,-0.4%,-28.3%,25.9µM*,32.5%,6.0
COc1ccc(CNC[C@@H](CCCCN(C)Cc2ccc(OC)cc2)N2C[C@H](c3ccccc3)N(CCc3ccc(Cl)c(Cl)c3)C(=O)C2=O)cc1,-0.9%,5.01µM*,-29.0%,5.62µM*,2.5
CCN(CC)S(=O)(=O)c1ccc(N2CCOCC2)c(NC(=O)COc2ccc(OC)cc2)c1,-0.9%,nt,18.3µM*,nt,-13.7
Cc1cnc(NC(=O)CSc2nnc(COc3c(C)cccc3C)o2)s1,-0.9%,?,0.1%,11.2µM*,-16.0
CN(C)c1nc(-c2ccccc2C(F)(F)F)nc2ccccc12,nt,-7.2%,nt,-5.1%,nt
C[C@@H]1CC2[C@@H]3C[C@H](F)C4=CC(=O)C(Cl)=C[C@]4(C)[C@@]3(F)[C@H](O)C[C@]2(C)[C@@]1(O)C(=O)CO (stereo partly specified),nt,9.0%,nt,-4.1%,nt
Cc1ccc(S(=O)(=O)N(C)CCCC(=O)Nc2ccc(F)cc2)cc1,-0.2%,6.0%,?,21.5%,-3.2
Nc1ccc(-c2ccc3ccccc3n2)cc1,nt,11.2µM*,nt,-19.6%,-36.4
Cc1nn2cc(-c3ccccc3)nc2[nH]c1=O,-0.7%,7.2%,?,7.6%,-2.3
Cc1ccc(-n2c(C)cc(/C=N/NC(=O)c3ccc(CN4CCOCC4)cc3)c2C)cc1,-0.1%,?,-3.3%,7.94µM*,0.6
O=C(CSc1nc2ccccc2s1)N/N=C/c1cc([N+](=O)[O-])ccc1O,-0.7%,?,-7.4%,5.01µM*,8.8
Cc1cc2cc(CNC(=S)Nc3ccc(OC(F)(F)F)cc3)ccc2[nH]1,-0.3%,?,-1.8%,17.8µM*,-9.9
COc1cccc(C(=O)N2CCC(n3nccc3NC(=O)CCOc3ccccc3)CC2)c1,3.3%,-10.6%,19.2%,-5.9%,25.7
